Measurements reported in PubChem BioAssay.
A number with no mark means an inactive call. Calls of active or inactive are those of the source. Rule as the data show it: active = fold change permeability below about 0.7 or above about 1.3; inactive = in between.

Experiment: compounds altering in vitro BBB leakiness – cell-based, FITC-avidin fluorescence, HTS, primary screen (AID 1963498); also: test concentration not given here
Conditions: brain endothelial barrier, actives lie on both sides

Row | SMILES | fold change permeability
1 | COc1ccc(Cc2nn3c([C@@H](CCCc4ccccc4)[C@@H](C)O)nc(C)c3c(=O)[nH]2)cc1OC | 1.1
2 | C[C@H](NC[C@H](O)CP(=O)(O)Cc1ccccc1)c1ccc(Cl)c(Cl)c1 | 1.1
3 | CC(=O)N=c1sc(S(N)(=O)=O)nn1C | 1.4 (active)
4 | CCC1(C)CC(=O)NC1=O (configuration not stated) | 0.7 (active)
5 | O=C1Cc2cc(CCN3CCN(c4nsc5ccccc45)CC3)c(Cl)cc2N1 | 0.9
6 | O=C1c2c(O)cc(O)cc2O[C@H](c2ccc(O)c(O)c2)[C@H]1O | 1
7 | CCN1C(=O)C=CC1=O | 1
8 | Cc1ncc(-c2c[nH]c3ccccc23)o1 | 1.2
9 | O=S(=O)(c1cccc2c(I)cccc12)N1CCCNCC1 | 0.9
10 | N#Cc1c(N2CCCC2)nc(N)c2c(N)nc(N3CCCC3)cc12 | 1.8 (active)
11 | C[C@]12CCC(=O)C=C1C=C[C@@H]1[C@@H]2CC[C@@]2(C)[C@H]1CC[C@@]21CCC(=O)O1 | 1.1
12 | Nc1nc2c(ncn2[C@@H]2O[C@H](CO)[C@@H](O)[C@@H]2O)c(=O)[nH]1 | 2.1 (active)
13 | CCOC(=O)C12CC1/C(=N\O)c1ccccc1O2 (configuration not stated) | 1.2
14 | CC(CN1c2ccccc2Sc2ccccc21)N(C)C (configuration not stated) | 1.2
15 | O=C(c1ccc(OCCCc2cnc[nH]2)cc1)C1CC1 | 1
16 | Cc1nc2ccc(NC(=O)Nc3ccnc4cccnc34)cc2o1 | 1.4 (active)
17 | CC(=O)O[C@H]1C[C@@]2(C)[C@@H](C[C@@H](O)[C@H]3[C@@]4(C)CC[C@@H](O)[C@@H](C)[C@@H]4CC[C@@]32C)/C1=C(\CCC=C(C)C)C(=O)O | 1
